Data reported in PubChem BioAssay.
Active and inactive are the calls of the source. Unless noted, the rule behind the calls is not given here.

Legend:
[1] = A549 cell viability effects, profiling panel, calcein-AM fluorescence, 48 h, basal (AID 1162); conditions: higher = more signal; note: test concentration not given here
[2] = adipocyte viability effects, profiling panel, cell-based, 3T3-L1 adipocytes, calcein-AM fluorescence, 48 h, basal (AID 1163); conditions: 3T3-L1 adipocytes viability, higher = more signal; note: test concentration not given here
[3] = HepG2 cell viability effects, profiling panel, calcein-AM fluorescence, 48 h, basal (AID 1164); conditions: higher = more signal; note: test concentration not given here
[4] = MM1S cell viability effects, profiling panel, calcein-AM fluorescence, 48 h, basal (AID 1165); conditions: higher = more signal;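 note: viability of MM1S multiple myeloma cells under basal unstimulated conditions; test concentration not given here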
[5] = basal RPMI8226 viability, no added stimulus, profiling panel, cell-based, calcein-AM fluorescence, 48 h, PK04 Diversity Set (AID 1166); conditions: RPMI8226 myeloma viability, higher = more signal;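 note: cells grown under basal conditions without added stimulus; test concentration not given here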
[6] = basal HepG2 mitochondrial membrane potential changes, profiling panel, cell-based, JC-1 fluorescence, 24 h, 100 nL compound (AID 1167); conditions: higher = more signal; note: test concentration not given here
[7] = basal 3T3-L1 adipocyte mitochondrial potential changes, profiling panel, cell-based, JC-1 fluorescence, 3T3-L1 adipocytes, 24 h, 100 nL compound (AID 1168); conditions: JC-1 mitochondrial fluorescence, higher = more signal, called active from +8 up or from −8 down; note: test concentration not given here
[8] = basal RPMI8226 mitochondrial membrane potential changes, profiling panel, cell-based, JC-1 fluorescence, 24 h, 100 nL compound (AID 1169); conditions: RPMI8226 myeloma, JC-1 mitochondrial potential fluorescence, higher = more signal; note: test concentration not given here
[9] = basal MM1S mitochondrial membrane potential changes, profiling panel, cell-based, JC-1 fluorescence, 24 h, 100 nL compound (AID 1170); conditions: higher = more signal; note: test concentration not given here
[10] = A549 lung cancer cell viability effects, profiling panel, resazurin fluorescence, 24 h, PK04 Diversity Set (AID 1171); conditions: higher = more signal, called active from +8 up or from −8 down; note: test concentration not given here
[11] = HepG2 liver cancer cell viability effects, profiling panel, resazurin fluorescence, 24 h, PK04 Diversity Set (AID 1172); conditions: higher = more signal; note: test concentration not given here
[12] = basal S. cerevisiae growth modulation, no modifier, primary screen, OD600, strain BY4716, 24 h, basal condition (AID 1173); conditions: OD600, 24 h, higher = more signal, called active from +8 up or from −8 down
[13] = MM1S myeloma cell viability, profiling panel, resazurin fluorescence, basal, 24 h, PK04 Diversity Set (AID 1174); conditions: higher = more signal, called active from +8 up or from −8 down;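 note: MM1S multiple myeloma cell line; test concentration not given here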
[14] = molecular target: Dihydroorotate dehydrogenase (quinone), mitochondrial (Plasmodium falciparum (isolate 3D7)) (UniProt Q08210); assay: PfDHODH enzyme inhibitors, primary screen, biochemical, C-terminal His tag, absorbance 600 nm (AID 1175); conditions: DCIP absorbance 600 nm, higher = more signal, called active from +8 up or from −8 down;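 note: recombinant parasite enzyme with a five histidine tag at its C terminus; test concentration not given here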
[15] = P. aeruginosa biofilm formation inhibitors, primary screen, strain PAO1, LB-PBS medium, absorbance 600 nm (AID 1176); note: test concentration not given here; conditions: P. aeruginosa PAO1 growth/biofilm, A600, 12 h; higher = more signal
[16] = S. cerevisiae RM11-1a growth modifiers, primary screen, strain RM11-1a, OD600, basal, 24 h (AID 1177); conditions: OD600, 24 h, higher = more signal, called active from +8 up or from −8 down;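 note: cultures grown under basal conditions with no added stressor; test concentration not given here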
[17] = E. coli acrAB mutant growth effects, primary screen, E. coli filamentation inducers, strain DRC39, OD650, 24 h (AID 1178); conditions: higher = more signal, called active from +8 up or from −8 down;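 note: growth measured as culture turbidity by optical density at 650 nm; test concentration not given here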
[18] = E. coli acrAB mutant growth effects, primary screen, E. coli filamentation inducers, strain DRC39, OD650, 48 h (AID 1179);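 note: screen aims at cell division blockers that make cells filament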; conditions: E. coli DRC39 delta-acrAB growth, higher = more signal, called active from +8 up or from −8 down
[19] = RPMI8226 myeloma cell viability, profiling panel, resazurin fluorescence, basal, 24 h, PK04 Diversity Set (AID 1180); conditions: higher = more signal;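 note: RPMI8826 multiple myeloma cell line at 5000 cells per well; test concentration not given here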
[20] = molecular target: E3 ubiquitin-protein ligase XIAP (Homo sapiens) (UniProt P98170); assay: XIAP binders, primary screen, biophysical, small-molecule microarray, fluorescence 635 nm (AID 1181); conditions: small-molecule microarray binding, higher = more signal;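 note: score merges 667 nm emission and signal to noise over triplicate slides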
E3 ubiquitin-protein ligase XIAP (Homo sapiens), sequence (P98170 whole entry, looked up): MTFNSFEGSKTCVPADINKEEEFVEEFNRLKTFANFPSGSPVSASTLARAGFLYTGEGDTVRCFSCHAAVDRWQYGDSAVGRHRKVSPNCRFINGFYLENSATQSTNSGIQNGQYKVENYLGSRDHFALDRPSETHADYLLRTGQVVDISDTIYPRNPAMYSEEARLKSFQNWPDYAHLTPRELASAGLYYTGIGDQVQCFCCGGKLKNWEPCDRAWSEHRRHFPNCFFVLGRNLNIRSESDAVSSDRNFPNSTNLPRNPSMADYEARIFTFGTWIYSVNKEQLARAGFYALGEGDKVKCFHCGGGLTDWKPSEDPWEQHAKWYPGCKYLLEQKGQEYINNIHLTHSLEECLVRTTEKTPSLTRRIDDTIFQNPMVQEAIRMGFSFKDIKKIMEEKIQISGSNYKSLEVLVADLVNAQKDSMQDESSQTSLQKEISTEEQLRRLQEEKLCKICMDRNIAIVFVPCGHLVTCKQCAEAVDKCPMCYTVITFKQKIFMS

Dihydroorotate dehydrogenase (quinone), mitochondrial (Plasmodium falciparum (isolate 3D7)), sequence (Q08210 whole entry, looked up): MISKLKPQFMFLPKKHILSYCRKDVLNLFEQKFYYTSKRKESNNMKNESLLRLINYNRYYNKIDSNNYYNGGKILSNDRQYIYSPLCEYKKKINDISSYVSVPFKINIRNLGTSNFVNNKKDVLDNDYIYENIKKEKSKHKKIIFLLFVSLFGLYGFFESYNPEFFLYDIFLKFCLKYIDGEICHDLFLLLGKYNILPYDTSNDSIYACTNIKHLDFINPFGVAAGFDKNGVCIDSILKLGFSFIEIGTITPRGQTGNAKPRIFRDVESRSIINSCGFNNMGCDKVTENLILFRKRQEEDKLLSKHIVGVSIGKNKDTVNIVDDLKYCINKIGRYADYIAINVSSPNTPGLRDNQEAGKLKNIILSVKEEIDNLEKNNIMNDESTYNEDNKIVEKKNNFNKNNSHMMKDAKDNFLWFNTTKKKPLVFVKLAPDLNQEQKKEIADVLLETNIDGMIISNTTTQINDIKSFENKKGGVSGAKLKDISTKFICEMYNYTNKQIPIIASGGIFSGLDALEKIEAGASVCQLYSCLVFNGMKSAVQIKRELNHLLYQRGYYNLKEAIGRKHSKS

| Compound | z-score [1] | z-score [2] | z-score [3] | z-score [4] | z-score [5] | z-score [6] | z-score [7] | z-score [8] | z-score [9] | z-score [10] | z-score [11] | z-score [12] | z-score [13] | composite z-score [14] | z-score [15] | z-score [16] | z-score [17] | z-score [18] | z-score [19] | composite z-score [20] |
| --- | --- | --- | --- | --- | --- | --- | --- | --- | --- | --- | --- | --- | --- | --- | --- | --- | --- | --- | --- | --- |
| CCCCCN1CC=CC23O[C@@H]4/C=C\CCC(C)OC(=O)C4[C@H]2C(=O)N(CCCCCCO)[C@@H]3C1=O (stereo not given in full) | 0.29 | 0.644 | 0.822 | 1.6 | 0.656 | 0.589 | 0.785 (inactive) | -0.141 | -0.459 | 0.944 (inactive) | 1.1 | -0.262 (inactive) | 0.798 (inactive) | -1.35 (inactive) | 0.165 (inactive) | 0.422 (inactive) | 1.11 (inactive) | 0.848 (inactive) | 1.26 | -0.359 |
| C=C(/C(=C/C[C@H](OC(=O)c1ccncc1)c1ccccc1OCCO)c1cnc2ccccc2c1)C(C)C | 0.0894 | -0.253 | -0.444 | -1.26 | -0.906 | 0.96 | -0.482 (inactive) | -0.331 | -0.174 | 1.35 (inactive) | 0.495 | -0.147 (inactive) | -0.632 (inactive) | -3.77 (inactive) | 1.07 (inactive) | -0.07 (inactive) | 0.395 (inactive) | 0.313 (inactive) | 0.262 | -0.0771 |
| CCCCCCCCCCC(O)C1C=CC2C(=O)N(C)C(=O)C2N1Nc1cc(OC)c(OC)c(OC)c1 (stereo not given) | -2.12 | -0.555 | -3.26 | -3.8 | -4.07 | -0.993 | 0.485 (inactive) | -0.913 | -2.12 | -1.38 (inactive) | -2.36 | -1.36 (inactive) | -3.17 (inactive) | -1.3 (inactive) | 0.971 (inactive) | 0.439 (inactive) | -0.875 (inactive) | -1.12 (inactive) | -3.54 | -0.182 |
| [N-]=[N+]=NCc1ccccc1C[C@@]1(C(=O)N2CCCCC2)N=C(c2ccc(OCCCO)cc2)O[C@@H]1c1ccccc1CN=[N+]=[N-] | -0.683 | -0.819 | 0.036 | -1.39 | -3.57 | -0.357 | -0.639 (inactive) | -1.17 | -1.64 | 0.742 (inactive) | -0.539 | 0.069 (inactive) | -1.27 (inactive) | 0.669 (inactive) | 1.87 (inactive) | 1.61 (inactive) | 0.191 (inactive) | 0.594 (inactive) | -0.911 | -0.117 |
| CN1C(=O)C2C=CC(C(O)c3cc(C(F)(F)F)cc(C(F)(F)F)c3)N(Nc3ccccc3)C2C1=O (stereo not given) | -1.53 | -1.36 | -0.78 | -0.239 | -0.683 | -1.09 | -0.551 (inactive) | -0.222 | 0.333 | 0.672 (inactive) | -0.0075 | -2.64 (inactive) | -0.18 (inactive) | -0.274 (inactive) | 0.214 (inactive) | -0.478 (inactive) | -0.732 (inactive) | -0.556 (inactive) | 0.298 | 0.0641 |
| O=C1O[C@H](c2ccccc2)[C@H](c2ccccc2)N2[C@H]1[C@@H](C(=O)O)[C@]1(C(=O)Nc3ccc(C#CC4(O)CCCCCC4)cc31)[C@H]2c1ccc(O)cc1 | -0.167 | 0.685 | -0.714 | -0.217 | 0.265 | -0.482 | -0.559 (inactive) | -0.0905 | -0.705 | 0.976 (inactive) | 0.934 | -1.83 (inactive) | 1.36 (inactive) | -3.2 (inactive) | 0.734 (inactive) | -0.692 (inactive) | 0.451 (inactive) | -0.679 (inactive) | -0.0544 | -0.248 |
| C=C(C)C1CCC(C(O)C2C=CC3C(=O)N(C)C(=O)C3N2Nc2cc(OC)c(OC)c(OC)c2)CC1 (stereo not given) | -1.13 | -1 | -0.273 | -0.989 | -0.0317 | -0.648 | -0.696 (inactive) | -0.354 | -0.549 | -0.404 (inactive) | -1.15 | 0.552 (inactive) | -0.901 (inactive) | -0.896 (inactive) | 0.971 (inactive) | 0.065 (inactive) | -0.274 (inactive) | -0.379 (inactive) | -1.27 | 0.153 |
| COC(=O)[C@@]1(Cc2ccccc2CN=[N+]=[N-])N=C(c2ccc(OCCCO)cc2)O[C@H]1c1ccccc1 | -2.84 | 0.658 | -4.68 | -3.57 | -4.03 | -2.06 | 0.315 (inactive) | -1.01 | -2.53 | -2.6 (inactive) | -2.6 | 0.797 (inactive) | -5.44 (inactive) | 1.09 (inactive) | 1.83 (inactive) | 2.81 (inactive) | 0.759 (inactive) | -0.783 (inactive) | -6.08 | 0.162 |
| C=C/C=C/[C@@H]1C(=C)CN([C@@H](Cc2ccccc2)C(=O)OC)[C@H]1[C@@H](O)Cc1ccccc1 | 0.192 | -0.47 | 0.438 | -3.04 | -2.15 | -0.28 | 0.147 (inactive) | -0.975 | -2.24 | 0.663 (inactive) | 0.779 | -1.03 (inactive) | -0.196 (inactive) | 0.0865 (inactive) | 0.106 (inactive) | 0.774 (inactive) | 0.18 (inactive) | -0.45 (inactive) | -0.697 | -0.0349 |
